This is a sample that favours compounds with a hit; in the whole collection about 19% have one here.
DT40 TDP1 CPT: growth inhibition of DT40 Tdp1-/-;hTDP1 cells with camptothecin (screen for TDP1 inhibitors). chicken DT40 Tdp1-/-;hTDP1 cells + 20 nM CPT, ATP luminescence, 48 h. Potency, µM (highest dose often 46.2 µM), usual class: inhibitors. 420,000 tested, 12% active. AID 686979; note: nearly all actives have a fitted effect of over 55% in size
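Chicken DT40 Tdp1-/- cells complemented with human TDP1, 400 cells/well, exposed to compounds plus 20 nM camptothecin for at least 48 h at 37 C; viability read as ATP content by CellTiter-Glo luminescence.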
DT40 TDP1 no CPT: qHTS for Inhibitors of human tyrosyl-DNA phosphodiesterase 1 (TDP1): qHTS in cells in absence of CPT | DT40 Tdp1-/- hTDP1 cells, no CPT, ATP luminescence, 48 h | Potency, µM (top dose mostly 46.2 µM), most hits filed as inhibitors | 420,000 tested, 15% active | AID 686978, 2013; note: nearly all actives have a fitted effect of over 55% in size
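Camptothecin absent (DMSO only). Human TDP1-complemented DT40 knockout cells, 400 cells/well, 37 °C for minimum 48 hr; ATP measured via CellTiter-Glo, 30 min dark incubation, luminescence.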
HT1080 IDH1KD tx: HT-1080 IDH1 knockdown cell toxicity (counter line); HT-1080 IDH1 knockdown viability, ATP luminescence, 48 h; Potency, µM (top dose mostly 46.1 µM), most hits filed as cytotoxic; AID 686971; 360,000 tested, 2% active
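In this qHTS, HT-1080 cells depleted of IDH1 are exposed for 48 h at 37 °C to compound titrations. Toxicity is scored from CellTiter-Glo luminescence, with DMSO as full viability and medium alone as none.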
HT1080-NT tox: kills 2HG-producing HT-1080-NT fibrosarcoma cells; HT-1080-NT fibrosarcoma viability, CellTiter-Glo ATP luminescence, 48 h; Potency, µM (highest dose often 46.1 µM), usual class: cytotoxic; 360,000 tested, 1.6% active; AID 686970;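 note: NT is the 2HG producing partner of a matched IDH1 knockdown line; nearly all actives have a fitted effect of over 55% in size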
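A 48-hour cytotoxicity screen used HT-1080-NT cells plated 2 hours before compound delivery. ATP-based CellTiter-Glo luminescence measured viability, normalized to DMSO and no-cell controls.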
IL1B secr inh: blocks inflammasome-driven IL-1 beta release. THP-1 LPS/ATP IL-1B secretion, AlphaLISA, 16 h; active compounds read low. activity change, % at 57.5 µM. 360,000 tested, 4.7% active; in the data active = activity change below about -50%; inconclusive = mostly about -30% to -49%
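THP-1 cells pretreated 1 hr with compounds (up to 57.5 uM final), then stimulated with LPS (250 ng/mL final) plus ATP (1.25 mM final); secreted IL-1B measured by AlphaLISA after 16 hr, decreased signal indicating inhibition.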
Hits are given with their value; 0 = inactive; ? = inconclusive; - = no result given; [ ] = remark or other dose. Unless noted, calls come from the whole dose curve; as a rule, active = well fitted curve in the direction sought with a large enough effect; inconclusive = small, poorly fitted or top-dose-only effect, or another doubt; inactive = no such curve, though single readings can be large; an effect the other way counts as inactive or inconclusive.

SMILES	DT40 TDP1 CPT	DT40 TDP1 no CPT	HT1080 IDH1KD tx	HT1080-NT tox	IL1B secr inh
CC1=NN(S(=O)(=O)c2ccc(Cl)cc2Cl)C(=O)c2ccccc2O1	16µM	16µM	0	0	0
CCCCOc1ccc(C(=O)Nc2ccc3c(c2)OCO3)cc1	0	0	?	0	0
CCN1CCN(C(=O)N(c2ccccc2)c2ccccc2)CC1	0	?	0	0	0
COc1ccccc1NC(=O)Nc1ccc(-n2ccc(C(F)(F)F)n2)cc1	?	26µM	0	0	-71
CCCCCCOc1ccccc1C(N)=O	?	16µM	-	-	-
O=C(Cc1ccccc1)NCC(=O)OCC(=O)c1cccc2ccccc12	?	0	-	-	-
CCc1nc2sc(C(C)=O)c(N)c2c2c1CCCC2	?	14.6µM	0	0	0
COc1ccc(-c2cccc(C3CC=CC4C3C(=O)N(Cc3ccccc3)C4c3ccc(C(F)(F)F)cc3)c2)cc1 (stereo unspecified)	?	14.6µM	0	0	0
O=C1c2cnccc2CN1Cc1ccccc1	0	0	0	0	0
CC(=O)Nc1cccc(NC(=O)C(=O)NCCc2sc(-c3ccccc3)nc2C)c1	1.5µM	1.2µM	-	-	-
CSCCC(NC(=O)c1ccccc1Cl)C(=O)NCC(c1ccc(F)cc1)N1CCOCC1 (stereo unspecified)	0	0	0	0	0
N#Cc1ccc(-c2ccccc2)nc1SCC(=O)c1cc2ccccc2oc1=O	23.1µM	?	?	?	0
O=C(NNC1=C(C(=O)C(F)(F)F)CCC1)c1ccccc1O	16.4µM	20.6µM	?	23.1µM	0
CC(OC(=O)c1ccc2c(c1)OCO2)C(=O)NC1CCCCC1 (stereo unspecified)	?	?	0	0	0
CCOc1ccc(CCN2C(=S)N([C@@H](Cc3ccc(O)cc3)CN3CCC[C@@H]3CN3C(=S)NC[C@@H]3Cc3ccccc3)C[C@@H]2Cc2ccccc2)cc1	?	?	0	0	0
C/C(=N\NC(=O)c1ccccc1-n1cccc1)c1ccccn1	2.1µM	1.8µM	?	?	0
Cc1ccc2nc3c(cc(C#N)c(=O)n3-c3nnc(SCc4ccccc4Cl)s3)c(=O)n2c1	0	0	-	-	-
CCn1c(SCC(=O)Nc2ccc(NC(=O)c3ccco3)cc2)nnc1-c1cccs1	0	0	0	?	0
CCOc1cc(/C=N/NC(=O)c2ccccc2OCc2ccc(F)cc2)ccc1O	?	13µM	0	0	0
COc1ccc(S(=O)(=O)Nc2cc3c(cc2C(C)=O)OCO3)cc1	10.3µM	4.61µM	18.4µM	?	0
COCCn1c(=N)c(C(=O)NCCc2ccc(OC)cc2)cc2c(=O)n3cccc(C)c3nc21	23µM	29µM	0	0	0
CCOC(=O)c1c(CS(=O)(=O)c2ccccc2)n(C)c2cc(Br)c(O)c(CN(C)C)c12	15µM	13µM	0	0	0
COc1cc2c3nnc(-c4ccccc4)c-3cn(Cc3ccc(F)cc3)c2cc1OC	8.2µM	15µM	21µM	18µM	-192
COc1ccc(NC(C)=O)cc1CNC(=O)COc1ccccc1C(=O)Nc1cccc(C)c1C	?	4.11µM	0	0	0
O=C(NC1CCN(Cc2ccc3ccccc3c2)CC1)c1ccccc1	18µM	18µM	0	0	0
SMILES	DT40 TDP1 CPT	DT40 TDP1 no CPT	HT1080 IDH1KD tx	HT1080-NT tox	IL1B secr inh
CCc1ccc(CNC(=O)c2cnc(N3CCCCC3)c3ccccc23)cc1	23µM	26µM	-	-	-
O=C(CCNC(=O)C1CCN(S(=O)(=O)c2ccc(F)cc2)CC1)NCc1cccnc1	0	0	0	0	0
COc1ccc(CCNC(=O)c2ccccc2NC(=O)CN2CCN(c3ccccc3O)CC2)cc1	?	10µM	0	0	0
O=C(NCc1nc2ccccc2[nH]1)C1=C[C@@H](c2csc3ccccc23)C[C@@H](OCc2ccc(CO)cc2)O1	?	21µM	0	0	0
Cc1ccc(-c2noc(-c3cc(-c4ccc(F)cc4)n[nH]3)n2)cc1	0	?	-	-	-
COc1cc(NS(=O)(=O)c2ccc(NC(=S)NC(=O)c3cccs3)cc2)nc(OC)n1	0	0	0	0	0
Cc1nnc(SCc2cc(=O)[nH]c(/N=C(\N)Nc3ccccc3)n2)s1	?	21µM	18µM	?	0
O=C1c2ccccc2-c2cc([N+](=O)[O-])c([N+](=O)[O-])cc21	0.398µM	0.501µM	-	-	-
COc1ccc(N2CCN(C(=O)CCc3nnc4ccc(N5CCC(C)CC5)nn34)CC2)cc1	18.4µM	18.4µM	0	0	0
CNC(=S)N1N=C(c2cccs2)CC1c1ccc(F)cc1 (stereo unspecified)	0	0	0	0	-51.0
COc1ccc(CNC(=O)Cn2nc3c(cc2=O)CCCC3)cc1	0	0	-	-	-
O=C(NCCN1CCN(c2ccccc2)CC1)c1cccc(Br)c1	?	14.1µM	?	?	0
COc1cccc(OCc2cc(C(=O)N3CCN(C)C(c4ccccc4)C3)no2)c1 (stereo unspecified)	26µM	?	0	0	0
Cc1cc(=O)c(C(=O)O)nn1-c1ccccc1Cl	0	0	0	0	0
N#CCc1nnc2n1-c1ccccc1CCC2	0	0	0	0	0
COc1cc(/C=N/NC(=O)c2c(-c3c(Cl)cccc3Cl)noc2C)ccc1OCC(N)=O	0	0	0	0	0
COC(=O)c1cc(NS(=O)(=O)c2ccc(NC(C)=O)cc2)cc(C(=O)OC)c1	0	0	0	0	0
COc1ccc(-n2c(=O)cnc3cnc(N4CCNCC4)nc32)cc1	0	0	-	-	-
Cc1ccccc1C(=O)NNC(=O)C1CC(=O)N(Cc2ccccc2)C1 (stereo unspecified)	0	0	0	0	0
CC(C)N1C(=O)S/C(=C/c2cccnc2)C1=O	0	0	0	0	0
CCOC(=O)N1CCN(C(=O)c2ccc(S(=O)(=O)Nc3ccccc3)cc2)CC1	11.6µM	?	0	0	0
O=C(O)c1cccc(N/N=C/c2cccnc2)c1	0	?	0	0	0
COCCNc1ccc([N+](=O)[O-])cc1C(=O)Nc1cccc(C)n1	13µM	?	0	0	0
O=C1c2cccc(OCc3ccc(F)cc3)c2CCN1Cc1ccccc1	?	?	0	0	-57
CCOC(=O)[C@]12CCC=C1N(Cc1ccc(Cl)cc1Cl)C(=O)[C@H](CC(=O)NCc1cccc(C(F)(F)F)c1)C2	?	?	?	?	0
Cc1nc2cnc(Oc3ccccc3)nc2n(CCC#N)c1=O	0	0	-	-	-
CCOC(=O)c1cccc(C2=CC(=O)C[C@H](c3ccc(Cl)cc3)C2)c1	?	?	0	0	0

High-throughput results (PubChem BioAssay)
